# Screening data deposited in PubChem BioAssay by Broad Institute.
# The entries come from a sample that favours hits as a whole.
# Tgondii IFNg – T. gondii growth inhibition under IFN-gamma | Toxoplasma gondii growth in IFN-gamma-treated host cells; stronger effect = lower value | activity change, negative = inhibition, % (test concentration not listed) | 3.8% of 69,000 active | AID 1259416; in the data active = activity change below about -70%, passing the limit was not always enough;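 note: host cells are HeLa cells infected with Toxoplasma gondii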
# Numbers without * were called inactive.
SMILES,Tgondii IFNg
C[C@@H]1CN([C@@H](C)CO)S(=O)(=O)c2ccc(C#CCC3CCCC3)cc2O[C@H]1CN(C)C(=O)c1cnccn1,-62
COc1ccc2[nH]c(CN(Cc3cccnc3)Cc3ccccc3F)c(C)c2c1,95
CN(C(=O)CSc1ccc(C(F)(F)F)cn1)c1c2c(nn1C)CCCC2,-26
CCS(=O)(=O)N1CCC2(CC1)CN(c1cnn(C)c1)C(=O)CO2,-45
COc1ccccc1CNC(=O)CC1N=C2c3ccccc3N=C(SCc3cccc(F)c3)N2C1=O (centres undefined),-52
Cc1c(C)c(C)c(C(=O)CCc2cccc(NC(=O)C3CCC3)c2)c(C)c1C,-92*
O=C(CSc1nc2ccccc2n1Cc1ccccc1)Nc1ccccn1,-6
COc1cccc(-n2c(=O)c(C(=O)Nc3cc(F)cc(F)c3)c(O)c3cccnc32)c1,-32
CCCc1cc(=O)[nH]c(SCC(=O)N2CCN(c3ccccc3OC)CC2)n1,27
COCc1cncc2c1CCN(C(=O)c1ccc[nH]1)C2,-66
C(=C/c1nccc2c1[nH]c1ccccc12)/c1ccc2c(c1)OCO2,133
C[C@@H]1CN([C@H](C)CO)S(=O)(=O)c2ccc(C#Cc3cccc(F)c3)cc2O[C@H]1CN(C)S(=O)(=O)c1cn(C)cn1,-68
COc1ccc(-c2cc(=O)c3ccc(O)cc3o2)cc1,-8
COc1ccc(-c2nc(CCNC(=O)c3ccccc3F)cs2)cc1,412
CC12CCC3c4ccc(O)cc4CCC3C1CCC2=O (centres undefined),-63
CC(C)(O)c1cn(C2CCN(C(=O)c3ccc(N4CCCCC4)cc3)CC2)nn1,27
CCN(CC)C(=O)Cn1nc2c(C)cc3ccc(OC)cc3n2c1=O,-9
CC(C)Cn1cncc1CNC1CCSCC1,8
Cc1cccc(CN2CCN(Cc3cnc(-c4cccs4)nc3)CC2)c1,-20
O=C(Nc1nccs1)c1ccc2c(c1)C(=O)N(c1ccccc1-c1ccccc1)C2=O,8
COc1ccc(C(=O)N(Cc2ccc(C)cc2)C2(C(=O)NCc3ccccc3)CCN(C(C)=O)CC2)cc1,7
O=C(NCCCn1ccnc1)Nc1c[nH]c2cc(Cl)ccc2c1=O,306
Cc1ccc2[nH]cc(-c3cccc(OCC(N)=O)c3)c2c1,24
Cc1nc(C)c(Oc2ccc(Cl)cc2Cl)c(Sc2cccc(C(F)(F)F)c2)n1,-107*
O=c1cc(CN2CCC(N3CCCCC3)CC2)nc(-c2ccccc2)[nH]1,32
SMILES,Tgondii IFNg
COc1ccc(CN2CCC[C@@H](Cn3nnc(-c4cnccn4)n3)C2)cc1OC,-14
Cc1cc(C(=O)Nc2ccc(S(N)(=O)=O)cc2)no1,-87*
CCN1c2ccc(Cl)cc2C(=O)NC12CCN(C(=O)Nc1ccccc1OC)CC2,34
Cc1nonc1COc1ccc(C(=O)O)cc1,-31
Fc1ccccc1CNc1nc(-c2nnc(-c3cccc(Cl)c3)o2)nc2ccccc12,-80*
O=C(NCc1ccc2[nH]c(=O)[nH]c2c1)C1CN(c2ncccn2)CCO1 (centres undefined),5
CCN1CCn2cc(C(=O)N3CCN(c4ccccc4Cl)CC3)nc2C1,44
COc1cccc(CC(=O)N2CCC3(CC2)NC(=O)c2cc(F)ccc2N3C)c1,35
CC(C)CN1C(=O)CCc2cc(NS(=O)(=O)c3ccc(F)c(Cl)c3)ccc21,-87*
Cc1c(NC(=O)c2cc(-c3ccc(Cl)cc3)on2)cccc1C(=O)N1CCCC1,-5
COc1ccc2[nH]c(-c3nc(CCN(C)C(=O)c4ccncc4)no3)cc2c1,102
Cc1noc(C)c1NC(=O)Nc1ccc2c(c1)C(=O)N([C@H](C)CO)C[C@H](C)[C@@H](CN(C)S(=O)(=O)c1cccs1)OCCCC[C@H](C)O2,185
Cc1cc(CN2CCC3(CC2)CC(Nc2ncccn2)CO3)nn1C (centres undefined),-2
CC(C)(C)c1nc2ccccc2c2nnc(SCc3ccccn3)n12,-79*
COc1cc2ncc(-c3ccccc3)nc2cc1OC,-85*
N#CC1(c2ccc(NC(=O)c3cccnc3NCc3ccncc3)cc2)CCCC1,-72*
CCS(=O)(=O)N1CCC2(CC1)OC(=O)C(C)=C2C(=O)NCCN1CCN(C)CC1,14
O=C(NC1CCC1)[C@H]1C[C@@H]2CN(C(=O)Nc3ccccc3Cl)C[C@H]1O2,37
Fc1ccc(C2CCNCC2COc2ccc3c(c2)OCO3)cc1 (centres undefined),-75*
COC(=O)[C@H](Cc1ccccc1)NC(=O)[C@@H](N)CC(=O)O,16
CCCc1sc(Nc2ccc(C(=O)OC)cc2)nc1-c1ccccc1,91
